Test results reported in PubChem BioAssay (Tox21).
Results filed as inconclusive are left out. A call without a number means that no potency is given here. Values without a mark were called inactive. Calls of active or inactive are those of the source. The call rests on the fitted dose curve.

Molecular target: Beta-2 adrenergic receptor (Homo sapiens) (UniProt P07550)
Assay: Adrenergic beta2 receptor (ADRB2) small molecule agonists, cell-based qHTS assay (AID 1963593);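 further: CHO cells stably overexpressing human ADRB2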
How it was run: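 CHO cells stably over-expressing ADRB2 were plated overnight at 37C, then dosed with compounds plus a stimulation mix containing 100uM IBMX and 25uM Ro-20-1724 for 0.5hr at room temperature. cAMP was measured by HTRF competition, 1hr.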

Sequence of Beta-2 adrenergic receptor (Homo sapiens) (P07550 whole entry, looked up): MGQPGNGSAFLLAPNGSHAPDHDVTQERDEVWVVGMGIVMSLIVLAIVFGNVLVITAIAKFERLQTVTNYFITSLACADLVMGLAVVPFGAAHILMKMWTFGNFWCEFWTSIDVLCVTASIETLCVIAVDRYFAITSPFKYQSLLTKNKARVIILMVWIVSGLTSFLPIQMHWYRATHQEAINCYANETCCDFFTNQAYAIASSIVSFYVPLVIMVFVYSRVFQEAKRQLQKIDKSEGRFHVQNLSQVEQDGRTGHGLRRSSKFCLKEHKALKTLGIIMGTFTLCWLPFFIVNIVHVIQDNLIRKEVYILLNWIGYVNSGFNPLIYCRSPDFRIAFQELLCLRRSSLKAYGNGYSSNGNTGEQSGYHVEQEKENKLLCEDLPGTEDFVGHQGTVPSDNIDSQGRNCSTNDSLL

## CC(C)(C)c1ccc(C=O)cc1
  Potency: inactive

## CCCC/C=C\CCCCCCCCCC=O
  Potency: inactive

## FC(F)(F)c1ccccc1-n1ccnc1
  Potency: inactive

## COC(=O)/C=C(/C)N
  Potency: inactive

## O=C(O)C(=O)Nc1cccc(-c2nn[nH]n2)c1
  Potency: inactive

## ON(Cc1ccccc1)Cc1ccccc1
  Potency: inactive

## O=C(O)C1CCC(C(=O)O)CC1 (centres undefined)
  Potency: inactive

## CC(=O)[O][Al][O]C(C)=O
  Potency: inactive

## COc1cc(C)c(Cc2cnc(N)nc2N)cc1OC
  Potency: inactive

## O=C1C(c2[nH]c3ccc(S(=O)(=O)O)cc3c2O)=Nc2ccc(S(=O)(=O)O)cc21
  Potency: inactive

## [O]=[Zr]
  Potency: inactive

## C=CC(=O)NC(C)C
  Potency: inactive

## COCc1ccc(COC)cc1
  Potency: inactive

## C[C@@H]1CCC[C@H](C)N1CCCC(O)(c1ccccc1)c1ccccn1 (some centres undefined)
  Potency: inactive

## CC(C)(C)CC(C)(C)c1ccc(Nc2ccc(C(C)(C)CC(C)(C)C)cc2)cc1
  activation: 6.6% [at 8.39 µM]

## CO/N=C(/C(=O)N[C@@H]1C(=O)N2C(C(=O)O)=C(COC(N)=O)CS[C@H]12)c1ccco1
  Potency: inactive

## C=CCCCCCCCCC(=O)OCCCC
  Potency: inactive

## C=COCCOCCOCCOC=C
  Potency: inactive

## OCC1(CO)COCOC1
  Potency: inactive

## NCCC(O)(P(=O)(O)O)P(=O)(O)O
  Potency: inactive

## NC(=O)c1ccccc1Cl
  Potency: inactive

## COc1cccc(OC)c1
  Potency: inactive

## O=c1[nH]c2ccccc2c(=O)n1CCCl
  Potency: inactive

## O=C(c1ccccc1)C1(O)CCCCC1
  Potency: inactive

## CCCC(C)C(O)CC (centres undefined)
  Potency: inactive

## CNC1(C)C2CCC(C2)C1(C)C (centres undefined)
  Potency: inactive

## O=C1NC(c2ccccc2)(c2ccccc2)C(=O)N1COP(=O)(O)O
  Potency: inactive

## NCC1(Cc2noc(=O)[nH]2)CCCCC1
  Potency: inactive

## COC(=O)c1cc(Cl)ccc1NS(=O)(=O)C(F)(F)F
  Potency: inactive

## CCN(CC)CCN
  Potency: inactive

## SCCSCCS
  Potency: inactive

## Cc1ccccc1C
  Potency: inactive

## Cc1nc(C)c(C)nc1C
  Potency: inactive

## CCCCOC(=O)CCCCCCCC(=O)OCCCC
  Potency: inactive

## CC1CC(OC(=O)c2ccccc2O)CC(C)(C)C1 (centres undefined)
  Potency: inactive

## C=CCS(=O)(=O)O
  Potency: inactive

## C[N+]1([O-])CCOCC1
  Potency: inactive

## CC(=O)N1C[C@H](O)C[C@H]1C(=O)O
  Potency: inactive

## CCCCCCCCS(=O)(=O)Cl
  Potency: inactive

## COC(=O)c1ccccc1C
  Potency: inactive

## CC(C)OCCO
  Potency: inactive

## O=c1[nH]cnc2c1ncn2[C@@H]1O[C@H](CO)[C@@H](O)[C@H]1O
  Potency: inactive

## OCC1CCC(CO)CC1 (centres undefined)
  Potency: inactive

## Cc1c(I)c(=O)n(-c2ccccc2)n1C
  Potency: inactive

## CCCCCCCC(=O)[O-].CCCCCCCC(=O)[O-].[Zn+2]
  Potency: inactive

## CC1(C)C2=CCCC(C)(C)[C@]23CC[C@H]1C3
  Potency: inactive

## CC(=O)N(c1onc(C)c1C)S(=O)(=O)c1ccc(N)cc1
  Potency: inactive

## O=C(c1ccc(Cl)cc1)c1ccc(Cl)cc1
  Potency: inactive

## C=CC(=O)NCOCC(C)C
  Potency: inactive

## C=CCCC=C
  Potency: inactive

## C[n+]1ccn(Cc2ccccc2)c1
  Potency: inactive

## CCCC(O)C(O)CO (centres undefined)
  Potency: inactive

## C=CCCC(=O)/C=C/C1C(C)=CCCC1(C)C (centres undefined)
  Potency: inactive

## CCCCCCCCCC(C)=O
  Potency: inactive

## CC(O)Cn1cnc2c1c(=O)n(C)c(=O)n2C (centres undefined)
  Potency: inactive

## CCCc1c2oc(C(=O)O)cc(=O)c2cc2c(=O)cc(C(=O)O)n(CC)c12
  Potency: inactive

## C[Si](C)=O
  activation: 7.37% [at 8.39 µM]

## COc1cc(OC)nc(O[C@H](C(=O)O)C(OC)(c2ccccc2)c2ccccc2)n1
  Potency: inactive

## CC(=O)OCC(=O)Nc1cc(C#N)cc(NC(=O)COC(C)=O)c1Cl
  Potency: inactive

## C=C(C)C(=O)OCCCCCCOC(=O)C(=C)C
  Potency: inactive

## O=S(=O)(O)c1cccc(S(=O)(=O)O)c1
  Potency: inactive

## CCCCCCCCCCCCCCC(=O)NC(CO)CCCCCCCCCCCCCC (centres undefined)
  Potency: inactive

## O=C(O)/C=C/c1ccccc1
  Potency: inactive

## CC(C)(O)C(=O)O
  Potency: inactive

## CCC(O)CO (centres undefined)
  Potency: inactive

## C=CC(=O)OCCN(CC)CC
  Potency: inactive

## CC(=O)CC(N)=O
  Potency: inactive

## COC(=O)N[C@H](C(=O)N[C@@H](Cc1ccccc1)[C@@H](O)CN(Cc1ccc(-c2ccccn2)cc1)NC(=O)[C@@H](NC(=O)OC)C(C)(C)C)C(C)(C)C
  Potency: inactive

## CC(=O)c1cc2ccccc2s1
  Potency: inactive
